Laboratory results taken from PubChem BioAssay (Tox21).
Inconclusive results are not listed. Values without a mark were called inactive. The call rests on the fitted dose curve.

Target: Progesterone receptor (Homo sapiens) (UniProt P06401)
Test: qHTS assay to identify small molecule agonists of the progesterone receptor (PR) signaling pathway (AID 1346784); further: nearly all actives have a fitted effect of over 30% in size
Details: PR-UAS-bla HEK293T, beta-lactamase FRET ratio, 16 h; series mostly up to 92.4 µM; activation: at the top concentration
Description: U.S. Tox21 Program National Center for Advancing Translational Sciences [NCATS] NIH Chemical Genomics Center [NCGC] U.S. Environmental Protection Agency [EPA] National Institutes of Environmental Health Sciences [NIEHS] National Toxicology Program [NTP] U.S. Food and Drug Administration [FDA] […] Endocrine disrupting chemicals (EDCs) and their interactions with steroid hormone receptors like PR causes disruption of normal endocrine function. To identify the compounds that activate PR signaling, a PR-UAS-bla GripTite cell line i.e. PR-UAS-bla HEK 293T (Invitrogen, Carlsbad, CA, USA) containing a beta-lactamase reporter gene under the control of an Upstream Activator Sequence (UAS) was used to screen Tox21 10K compound library.
Tox21 Assay Protocol Summary: PR-UAS-bla HEK 293T cells were dispensed at 3,000 cells/5 uL of assay medium containing 2% charcoal stripped FBS per well into black wall/clear-bottom 1536-well plates using a Multidrop Combi (ThermoFisher Scientific, Waltham, MA) dispenser. After the assay plates were incubated at a 37C and 5% CO2 for 6hr, 23 nL of compounds dissolved in DMSO, positive controls or DMSO only was transferred to the assay plate by a Pintool station (Kalypsys, San Diego, CA). The plates were incubated at 37C and 5% CO2 for 16hr. Then 1 uL of LiveBLAzer B/G FRET substrate was added using a BioRAPTR FRD (Flying Reagent Dispenser, Aurora Discovery, San Diego, CA). After the plates were incubated at room temperature for 2 hours, fluorescence intensity was measured by an Envision plate reader (PerkinElmer, Shelton, CT).
On the % scale 0 is the no-effect control and ±100 the full control effect.

Sequence of Progesterone receptor (Homo sapiens) (P06401 whole entry, looked up): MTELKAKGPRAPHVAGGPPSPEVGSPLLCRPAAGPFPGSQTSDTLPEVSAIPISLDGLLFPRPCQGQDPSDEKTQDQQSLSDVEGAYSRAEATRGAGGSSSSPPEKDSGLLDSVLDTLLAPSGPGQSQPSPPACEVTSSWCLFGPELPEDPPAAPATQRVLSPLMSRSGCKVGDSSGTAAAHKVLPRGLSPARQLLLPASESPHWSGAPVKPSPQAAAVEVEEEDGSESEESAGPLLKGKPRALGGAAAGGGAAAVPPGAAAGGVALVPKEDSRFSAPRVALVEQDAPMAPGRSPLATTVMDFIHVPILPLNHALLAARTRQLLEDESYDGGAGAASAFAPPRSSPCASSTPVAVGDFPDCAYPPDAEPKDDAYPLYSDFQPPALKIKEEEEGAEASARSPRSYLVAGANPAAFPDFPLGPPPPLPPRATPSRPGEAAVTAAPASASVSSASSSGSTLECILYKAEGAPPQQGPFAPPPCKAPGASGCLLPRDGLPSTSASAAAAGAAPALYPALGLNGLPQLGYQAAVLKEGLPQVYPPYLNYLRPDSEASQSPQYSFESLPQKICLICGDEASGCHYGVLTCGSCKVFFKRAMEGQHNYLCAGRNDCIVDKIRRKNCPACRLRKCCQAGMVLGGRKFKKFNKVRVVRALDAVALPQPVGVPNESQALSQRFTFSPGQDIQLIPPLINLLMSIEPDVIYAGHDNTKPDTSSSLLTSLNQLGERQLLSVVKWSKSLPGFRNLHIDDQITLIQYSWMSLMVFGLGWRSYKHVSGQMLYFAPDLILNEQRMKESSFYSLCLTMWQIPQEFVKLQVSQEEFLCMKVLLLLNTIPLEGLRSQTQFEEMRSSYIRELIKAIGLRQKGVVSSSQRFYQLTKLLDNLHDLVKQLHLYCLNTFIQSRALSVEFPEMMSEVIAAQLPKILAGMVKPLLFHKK

Row | Compound | activation
1 | c1ccc2c(c1)CCc1ccccc1N2 | 1.65% [at 42.5 µM]
2 | O=C1c2ccccc2C(=O)C1c1ccc(Br)cc1 | -1.41% [at 42.5 µM]
3 | CC(=O)OCC[N+](C)(C)C | -0.206% [at 42.5 µM]
4 | CCOc1cccc(-n2cc(C(=O)N3CCN(c4cc(C(=O)O)c5ccccc5c4)CC3)nc2-c2ccc(C)cc2)c1 | -3.74%
5 | COc1ccc(OC(=O)N(CC(=O)O)Cc2ccc(OCCc3nc(-c4ccccc4)oc3C)cc2)cc1 | 2.32% [at 42.5 µM]
6 | C[C@H]1C[C@H](O)c2ccsc2S1(=O)=O | 0.133% [at 42.5 µM]
7 | CCOC(C)=O | 0.368%
8 | O=C(/C=C/c1ccc(O)c(O)c1)O[C@@H]1C[C@@](OC(=O)/C=C/c2ccc(O)c(O)c2)(C(=O)O)C[C@@H](O)[C@@H]1O | -0.138% [at 42.5 µM]
9 | CCCCCCCCCCC(=O)O | 4.75%
10 | CC(CCC(=O)O)C(=O)O (stereo not given) | 0.748%
11 | O=C1c2ccccc2C(=O)C1c1nc2ccccc2c(Br)c1O | 0.0537%
12 | Cc1cscn1 | -0.267%
13 | O=C1CCCCCCCCCCOCCCCO1 | -0.0797%
14 | CC1(C)[C@@H](OC(=O)CCC(=O)O)CC[C@]2(C)[C@H]3C(=O)C=C4[C@@H]5C[C@@](C)(C(=O)O)CC[C@]5(C)CC[C@@]4(C)[C@]3(C)CC[C@@H]12 | -0.347% [at 42.5 µM]
15 | CCC=CC#N | -0.155%
16 | O=[N+]([O-])c1ccc(Nc2ccc(Nc3ccccc3)c(S(=O)(=O)O)c2)c([N+](=O)[O-])c1 | -4.26%
17 | CCCCN1CCCC1C(=O)Nc1c(C)cc(C)cc1C (stereo not given) | -2% [at 42.5 µM]
18 | CCC1CO1 (stereo not given) | 0.843%
19 | CC(C)(C)C(=O)C(=O)O | 1.45%
20 | CC(CC1c2ccccc2CCc2ccccc21)CN(C)C (stereo not given) | -5.07% [at 42.5 µM]

Row | Compound | activation
21 | Nc1cccc2c1CN(C1CCC(=O)NC1=O)C2=O (stereo not given) | 0.126% [at 42.5 µM]
22 | CNC(=O)c1cnn(-c2nc(N)c3ncn([C@@H]4O[C@H](CO)[C@@H](O)[C@H]4O)c3n2)c1 | 1.61% [at 42.5 µM]
23 | CC/C=C1/OC(=O)c2ccccc21 | 0.364%
24 | CCOC(=O)C1=C(C)NC(C)=C(C(=O)OC)C1c1cccc(Cl)c1Cl (stereo not given) | 7.01% [at 42.5 µM]
25 | O=C=Nc1ccc(Cl)c(Cl)c1 | -11%
26 | C[C@@]12CCC[C@H]1[C@@H]1CC[C@H]3C[C@@H](O)CC[C@]3(C)[C@H]1CC2 | 0.0445% [at 42.5 µM]
27 | CCCCCCCCOc1ccc(C(=O)O)cc1 | 13.4%
28 | O=C1NCCN1CCO | -0.914%
29 | CCCCN(CCN(CCCC)C(=O)N1CCOCC1)C(=O)N1CCOCC1 | -4.75% [at 42.5 µM]
30 | CC1CC(C)C(=O)C1=O (stereo not given) | -0.63%
31 | O=c1cc(-c2ccccc2)oc2ccc3ccccc3c12 | 1.28%
32 | c1ccc(C[n+]2cccc3ccccc32)cc1 | 2.48%
33 | COC(=O)CS | 0.562%
34 | CCC1(CO)COCOC1 | 0.436%
35 | N#[N+]c1ccc2c(S(=O)(=O)[O-])cccc2c1O | 0.521%
36 | C=C1C[C@@]23CC[C@H]4[C@@](C)(CCC[C@@]4(C)C(=O)O[C@@H]4O[C@H](CO)[C@@H](O)[C@H](O)[C@H]4O)[C@@H]2CC[C@]1(O[C@@H]1O[C@H](CO)[C@@H](O)[C@H](O[C@@H]2O[C@H](CO)[C@@H](O)[C@H](O)[C@H]2O)[C@H]1O[C@@H]1O[C@H](CO)[C@@H](O)[C@H](O)[C@H]1O)C3 | 0.205%
37 | CC(C)(C)CC(=O)OCC(=O)[C@@]1(O)CC[C@H]2[C@@H]3CCC4=CC(=O)C=C[C@]4(C)[C@H]3[C@@H](O)C[C@@]21C | 3.45% [at 42.5 µM]
38 | O=C(CCCN1CC=C(n2c(=O)[nH]c3ccccc32)CC1)c1ccc(F)cc1 | -0.187% [at 42.5 µM]
39 | OCCOCC#CCOCCO | 2.23%
40 | Cc1ccc(OC(=O)c2ccccc2O)cc1 | 0.167%
